# According to the supplement of paper PMC13380429:
# A number with no mark means an inactive call.
# Test system: Vero E6 infected with SARS-CoV-2
# Assay: inhibition of SARS-CoV-2 cytopathic effect; higher = more antiviral protection, active = above 15
# Settings: 48 h
Compound,inhibition of SARS-CoV-2 cytopathic effect (1 nM),inhibition of SARS-CoV-2 cytopathic effect (8.33 nM),inhibition of SARS-CoV-2 cytopathic effect (100 nM),inhibition of SARS-CoV-2 cytopathic effect (833.33 nM),inhibition of SARS-CoV-2 cytopathic effect (10000 nM)
COc1cc(C(=S)N2CCOCC2)ccc1O [vanitiolide],-0.99%,-1.31%,-0.6%,2.4%,-0.14%
O=C(NN1C(=O)[C@@H]2[C@@H]3C=C[C@@H]([C@H]4C[C@@H]34)[C@@H]2C1=O)c1ccc(C(F)(F)F)cc1 [tecovirimat],1.41%,2.44%,2.71%,0.04%,-0.46%
NNC(=O)CSc1nc2scc(-c3ccccc3)c2c(=O)n1-c1ccccc1,-1.69%,1.94%,-0.83%,-2.58%,-1.58%
COc1cccc(OC)c1C(=O)N[C@@H]1C(=O)N2[C@@H]1SC(C)(C)[C@@H]2C(=O)O [methicillin],-3.39%,1.78%,-1.39%,-0.54%,1.21%
O=C1NC(=O)/C(=C/c2ccc(-c3ccc(F)cc3O)o2)S1,-0.52%,-0.98%,-0.46%,-1.39%,-0.94%
CCCCCCOC(=O)NC(=N)c1ccc(NCc2nc3cc(C(=O)N(CCC(=O)OCC)c4ccccn4)ccc3n2C)cc1 [dabigatran-etexilate],1%,2.6%,1.5%,1.44%,-2.8%
COc1ccc(Cl)cc1NC(=O)Nc1cc(C)nc2ccccc12,1.48%,-2.11%,-0.41%,1.18%,-17.7%
CC(C)CC(=O)Nc1n[nH]c2c1CN(C(=O)C1CCN(C)CC1)C2(C)C,0.53%,-0.22%,0.24%,0.59%,1.78%
N=C(N)NCCC[C@H](NC(=O)[C@@H]1CCCN1C(=O)[C@@H]1CSSC[C@H](N)C(=O)N[C@@H](Cc2ccc(O)cc2)C(=O)N[C@@H](Cc2ccccc2)C(=O)N[C@@H](CCC(N)=O)C(=O)N[C@@H](CC(N)=O)C(=O)N1)C(=O)NCC(N)=O [vasopressin],3.02%,-0.42%,1.64%,0.05%,-0.05%
CCC(=O)c1cc(-c2ccc(Cl)cc2)n(-c2ccc(S(N)(=O)=O)cc2)c1C,-0.96%,-3.03%,0.71%,-1.12%,3.3%
CCCCCCCN(CC)CCC[C@@H](O)c1ccc(NS(C)(=O)=O)cc1 (racemic) [ibutilide],-3.47%,-2.14%,-2.19%,0.97%,-2.22%
C[N@+]1(CC2CC2)CC[C@]23c4c5ccc(O)c4O[C@H]2C(=O)CC[C@@]3(O)[C@H]1C5 [methylnaltrexone],1.92%,-0.19%,1.95%,1.11%,1.64%
C/C=C(/C(=C/C)c1ccc(O)cc1)c1ccc(O)cc1 [dienestrol],2%,-0.9%,-0.85%,0.84%,1.6%
CCOP(=S)(OCC)Oc1nc(Cl)c(Cl)cc1Cl [chlorpyrifos],0.53%,2.45%,-0.67%,0.54%,-4.79%
O=C1CNC(=O)CN1 [piperazinedione],-1.5%,-0.79%,-1.97%,-2.42%,-2.4%
C=CC(=O)Nc1cccc(C)c1Nc1ncc2cc(-c3c(Cl)c(OC)cc(OC)c3Cl)ccc2n1,-1.66%,-0.88%,-0.76%,0.98%,3.67%
CCN(CCO)CCCOc1ccc2c(Nc3cc(CC(=O)Nc4cccc(F)c4)[nH]n3)ncnc2c1 [barasertib-HQPA],-1.93%,-0.82%,-3.04%,-4.18%,-5.49%
CN(N=O)C(=O)N[C@@H](C=O)[C@@H](O)[C@H](O)[C@H](O)CO [streptozotocin],-2.28%,-2.25%,2.59%,1%,3.27%
CC(C)N(CCC(=O)c1ccc2ccccc2c1)Cc1ccccc1,0.32%,-1.41%,1.13%,3.16%,3.92%
Cc1ccc([N+](=O)[O-])cc1S(=O)(=O)N(C)C,-1.97%,-4.63%,-0.38%,-0.5%,-0.2%

Compound,inhibition of SARS-CoV-2 cytopathic effect (1 nM),inhibition of SARS-CoV-2 cytopathic effect (8.33 nM),inhibition of SARS-CoV-2 cytopathic effect (100 nM),inhibition of SARS-CoV-2 cytopathic effect (833.33 nM),inhibition of SARS-CoV-2 cytopathic effect (10000 nM)
NC(=O)N1c2ccccc2CC(=O)c2ccccc21 [oxcarbazepine],0.74%,3.71%,4.19%,-0.85%,4.57%
Oc1ccc(C(O)CNCCCCCCNCC(O)c2ccc(O)c(O)c2)cc1O (stereo not given) [hexoprenaline],-3.2%,0.65%,2.27%,-1.49%,-2.87%
CC(C)NC(=O)c1ccc(C#Cc2ccncc2)cn1,-1%,1.41%,2.79%,1.58%,13.2%
CCOc1cncc(/C=C/CCNC)c1,0.97%,-1.63%,-0.92%,0.41%,3.59%
O=C(c1ccc(F)c(F)c1Nc1ccc(I)cc1F)N1CC(O)([C@@H]2CCCCN2)C1 [cobimetinib],-0.38%,-3.42%,-9.73%,-11.8%,-12.2%
c1ccc(C(NCc2cccnc2)(c2ccccc2)c2ccccc2)cc1,1.69%,4.02%,1%,1.58%,2.26%
CCc1nc(N)nc(N)c1-c1ccc(Cl)cc1 [pyrimethamine],2.57%,3.29%,2.35%,1.69%,-1.07%
O=C(O)C(Cc1ccccc1[N+](=O)[O-])=NNc1nc(-c2ccc(Cl)c(Cl)c2)cs1,4.49%,-0.65%,-1.01%,3.78%,0.02%
CCCCN1CCC(CCC(=O)c2cc(Cl)c(N)cc2OC)CC1,-0.14%,-0.19%,-0.31%,-1.87%,-3.77%
O=C(CN1C(=O)C2(CCCC2)NC[C@H]1c1cc(F)cc(F)c1)Nc1ccc2c(c1)C[C@@]1(C2)C(=O)Nc2ncccc21,-6.85%,-7.92%,-8.42%,-6.83%,-2.55%
C=C1CC/C=C(\C)CC[C@@H]2[C@@H]1CC2(C)C [g-caryophyllene],1.74%,2.63%,-0.6%,1.24%,1.88%
CN1CCC(CNc2ccc3ncc(-c4cccc(OC(F)(F)F)c4)n3n2)CC1,2.01%,5.2%,2.97%,-0.97%,19.8% (active)
Cc1onc(O)c1C[C@@H](N)C(=O)O (racemic),0.825%,1.39%,2.15%,2.51%,1.4%
O=C(O)C1=CCCN(CCOC(c2ccc(C(F)(F)F)cc2)c2ccc(C(F)(F)F)cc2)C1,0.02%,0.95%,-2.81%,1.77%,0.32%
Oc1cccc(Nc2ncc(F)c(Nc3cccc(O)c3)n2)c1,2.79%,0.2%,0.24%,-2.05%,-5.48%
COC1(C[S@@+]([O-])c2ccccc2)CCN(CCc2c[nH]c3ccc(F)cc23)CC1,1.49%,4.84%,3.16%,1.05%,-2.13%
Cc1cccc(-c2n[nH]cc2-c2ccc(F)c(-c3cnn(CCO)c3)c2)n1,3.99%,1.16%,-2.29%,-0.9%,-3.66%
CC(C)(C)CC(C)(C)c1ccc(OCCOCC[N+](C)(C)Cc2ccccc2)cc1 [benzethonium],-8.35%,-10.6%,-12.9%,-9.21%,-15.1%
Nc1ncnc2nc(-c3ccc(N4CCOCC4)nc3)cc(-c3cccc(Br)c3)c12,-0.77%,-1.24%,-5%,-0.05%,-1.01%
NC(=O)C[C@H](N)C(=O)O [L-asparagine],-2.05%,-1.93%,-3.65%,-1.45%,-0.9%
